Data reported in PubChem BioAssay.
Values without a mark were called inactive. Calls of active or inactive are those of the source. Rule as the data show it, unless noted: active = inhibition above about 30%; inactive = the rest.

Legend:
[1] = molecular target: Nuclear receptor coactivator 3 (Homo sapiens) (UniProt Q9Y6Q9); assay: NCOA3 GAL4-fusion reporter inhibition – cell-based, luminescence, quadruplicate, confirmation (AID 588792;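 active = mean inhibition over 43.08%, the solvent-only control mean plus 3 SD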;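 also: 0% = DMSO treated cells and 100% = gossypol at 36 µM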); settings: HEK293 GAL4-SRC3 luciferase reporter, at 3.6 µM, active compounds read high
[2] = test system: transactivating tegument protein VP16 (Human herpesvirus 1), Gal4-VP16 luciferase reporter; assay: repression of VP16-driven luciferase reporter – cell-based, luminescence, high throughput, counter-screen for SRC3 inhibitor project (AID 588794); settings: mammalian cells, at 3.6 µM, active compounds read high

Chain of Nuclear receptor coactivator 3 (Homo sapiens) (Q9Y6Q9 whole entry, looked up, the tested form may be a part): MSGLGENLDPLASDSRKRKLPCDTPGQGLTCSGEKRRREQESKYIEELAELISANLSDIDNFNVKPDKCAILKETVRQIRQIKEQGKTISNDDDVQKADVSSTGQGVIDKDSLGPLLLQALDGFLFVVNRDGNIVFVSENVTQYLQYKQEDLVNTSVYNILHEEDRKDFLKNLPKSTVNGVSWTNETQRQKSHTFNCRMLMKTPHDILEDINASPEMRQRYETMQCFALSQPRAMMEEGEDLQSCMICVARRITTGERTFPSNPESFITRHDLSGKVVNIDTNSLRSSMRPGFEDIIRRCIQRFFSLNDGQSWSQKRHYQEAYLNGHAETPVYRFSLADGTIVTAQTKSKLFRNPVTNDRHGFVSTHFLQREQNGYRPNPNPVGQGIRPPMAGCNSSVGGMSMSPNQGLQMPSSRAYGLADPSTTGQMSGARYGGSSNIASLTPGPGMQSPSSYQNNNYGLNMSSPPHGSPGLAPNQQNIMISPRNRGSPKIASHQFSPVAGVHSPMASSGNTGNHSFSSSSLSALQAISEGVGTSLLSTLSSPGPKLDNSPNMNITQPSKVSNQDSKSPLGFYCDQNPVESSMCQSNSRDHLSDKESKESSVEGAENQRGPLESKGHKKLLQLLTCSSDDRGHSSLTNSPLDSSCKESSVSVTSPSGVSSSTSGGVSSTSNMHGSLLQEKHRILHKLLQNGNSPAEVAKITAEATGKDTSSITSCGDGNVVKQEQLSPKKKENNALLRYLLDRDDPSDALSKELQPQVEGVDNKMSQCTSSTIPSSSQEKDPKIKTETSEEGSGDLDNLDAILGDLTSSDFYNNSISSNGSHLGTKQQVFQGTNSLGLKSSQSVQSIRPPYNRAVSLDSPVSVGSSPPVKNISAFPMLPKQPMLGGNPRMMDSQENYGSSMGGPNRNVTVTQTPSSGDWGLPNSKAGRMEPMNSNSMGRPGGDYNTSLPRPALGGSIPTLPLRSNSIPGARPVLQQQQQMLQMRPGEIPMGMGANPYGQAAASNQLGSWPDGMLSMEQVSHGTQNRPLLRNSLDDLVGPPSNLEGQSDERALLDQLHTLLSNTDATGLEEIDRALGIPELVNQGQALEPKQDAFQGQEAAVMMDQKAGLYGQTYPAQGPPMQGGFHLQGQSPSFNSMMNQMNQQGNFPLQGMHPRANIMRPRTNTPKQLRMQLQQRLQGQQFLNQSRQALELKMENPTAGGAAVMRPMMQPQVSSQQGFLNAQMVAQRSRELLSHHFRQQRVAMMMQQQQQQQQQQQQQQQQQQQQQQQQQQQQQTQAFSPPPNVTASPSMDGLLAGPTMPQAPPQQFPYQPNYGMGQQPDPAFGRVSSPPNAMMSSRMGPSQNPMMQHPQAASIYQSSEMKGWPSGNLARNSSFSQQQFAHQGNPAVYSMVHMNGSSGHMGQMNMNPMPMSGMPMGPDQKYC

SMILES	inhibition [1]	inhibition [2]
Cc1cccc(/C=N/n2c(-c3ccncc3)n[nH]c2=S)c1	11.2%	2.95%
C[C@H](NS(=O)(=O)c1ccc(Cl)cc1)C(=O)OCC(=O)NC(=O)Nc1ccc2c(c1)OCCO2	-39.7%	-25.8%
Cc1nc(NCc2ccccn2)c2ccccc2n1	-6.68%	13.9%
CCOc1ccc(N(CC)C(=O)Cc2c(C(=O)O)n(C)c3ccccc23)cc1	-8.28%	7.58%
Nc1nc(CCl)nc(N(c2ccccc2)c2ccccc2)n1	18.4%	15.9%
COc1ccc(O)c(-c2[nH]ncc2C(=O)c2ccccc2)c1	26.3%	18.6%
C=CCOn1c(C)c(C(C)=O)c2c3nonc3ccc21	42%	25.4%
CCc1nc(Nc2ccc3nccnc3c2)c2oc3ccccc3c2n1	5.99%	13.6%
CCCCc1c(O)nc(SCC(=O)NCC2CCCO2)[nH]c1=O (configuration not stated)	-3.37%	6.46%
COc1ccc(-n2nc(C(=O)NCC(=O)NCC3COc4ccccc4O3)c3ccccc3c2=O)cc1OC (configuration not stated)	-4.76%	-7.63%
COc1ccccc1C(=O)OCC(=O)c1ccc(CNC(C)=O)s1	10.4%	-0.94%
COc1cc(/C=C/c2cc(C(F)(F)F)[nH]c(=O)n2)cc(OC)c1OC	16.9%	40.6% (active)
COc1ccc(NC(=O)c2sc(=O)n(Cc3ccccc3C#N)c2C)cc1OC	7.52%	31.8% (active)
CC(C)(C)OC(=O)NCc1ccc(CNC(=O)c2[nH]cnc2C(=O)NC2CCN(C(=O)OC(C)(C)C)CC2)cc1	4.73%	-0.72%
COC(=O)c1cc(S(=O)(=O)NCCc2ccc(Cl)cc2)c[nH]1	29.2%	18.4%
COc1ccccc1NS(=O)(=O)c1cc(NC(=O)c2[nH]c(C)c(C(C)=O)c2C)ccc1N1CCOCC1	15.5%	-14.8%
CC1CCCC=CC2CC(OC(=O)CN(C)C)CC2C(O)C=CC(=O)O1 (configuration not stated)	65.1% (active)	71.2% (active)
N#C/C(C(N)=O)=C1/CCc2ccccc2N1	21.2%	-2.45%
COc1ccc(CCNC(=O)COc2ccc(N(C)S(=O)(=O)c3ccc(Cl)cc3)cc2)cc1	10.9%	20.2%
Cc1nnnn1/C(=C\c1ccccc1)C(=O)OCC(=O)Nc1cccc(S(=O)(=O)N(C)C)c1	-9.38%	13.2%
COCC(C)NS(=O)(=O)c1ccc(C(=O)NC(Cc2ccccc2)c2ccccc2)cc1 (configuration not stated)	17.7%	0.32%
O=C(c1cc2sccc2n1Cc1ccccc1)N1CCN(c2nc3ccccc3s2)CC1	2.32%	35.9% (active)
CS(=O)(=O)c1ccc(Sc2nc3ccccc3s2)c([N+](=O)[O-])c1	45.8% (active)	19.5%
CN1/C(=C\C(=O)C[n+]2cccc(Br)c2)C(C)(C)c2ccccc21	25.3%	21.2%

SMILES	inhibition [1]	inhibition [2]
CC(C)NC(=O)N(C)C[C@H]1Oc2ccc(NS(=O)(=O)c3ccc(Cl)cc3)cc2CC(=O)N([C@@H](C)CO)C[C@@H]1C	5.62%	-1.86%
CCCc1nn(C)c(C(=O)Nc2cccc(Cl)c2)c1Cl	15%	0.8%
COc1ccc(-c2cc(C(=O)NNC(=S)NC(=O)c3c(-c4ccccc4)noc3C)[nH]n2)cc1	6.16%	-3.86%
Oc1c(CN2CCCCC2)cc(COCc2ccccc2)c2cccnc12	75.2% (active)	66.7% (active)
CCOC(=O)c1cnc(SC2CC(=O)N(c3cccc(OC)c3)C2=O)nc1N (configuration not stated)	9.15%	6.73%
CC[C@H](C)Cc1cn([C@@H](CCCCNC(=O)OC(C)(C)C)C(=O)NCCCCCCCCCCC(=O)N2CCN(C(=O)OC(C)(C)C)CC2)nn1	17.9%	22.5%
Cc1ccc(NC(=O)c2cccc(S(=O)(=O)NCc3ccccc3)c2)nc1	-3.03%	6.44%
Cc1ccc(-c2csc(NC(=O)c3cccc(C)c3)c2C(=O)O)cc1	-6.27%	0.42%
COc1ccccc1N(CC(=O)N/N=C/c1c(O)ccc2ccccc12)S(C)(=O)=O	34.2%	41.2% (active)
CCCC(C(=O)NC(C)(C)C)N(C(=O)c1snc(C(N)=O)c1N)c1ccc2c(c1)OCCO2 (configuration not stated)	15.9%	2.4%
Cc1cccc(Nc2nc(N)c([N+](=O)[O-])c(N3CC(C)CC(C)C3)n2)c1 (configuration not stated)	3.08%	15.7%
CN1CCN(Cc2cc(COCc3ccccc3)c3cccnc3c2O)CC1	20.5%	31% (active)
COc1ccc2c(c1)CCc1cnc(N)nc1-2	20%	10.4%
COc1ccccc1NC(=O)Nc1nnc(Cc2ccc(F)cc2)s1	3.85%	9.25%
Cc1ccc(CNC(=O)CCc2ccc(S(=O)(=O)NC3CCCCC3)cc2)cc1	0.11%	0.04%
CC(C)C(C)NC(=O)CSc1ccc(S(=O)(=O)N2CCOCC2)cn1 (configuration not stated)	-6.95%	8.39%
O=C(c1ccccc1)N1CCN(Cc2c[nH]c3ccccc23)CC1	8.59%	-3.11%
c1csc(Cc2nn3c(-c4ccncc4)nnc3s2)c1	29.8%	20.8%
CC1CN(Cc2ccccc2)c2nc3c(c(=O)n(CC(N)=O)c(=O)n3C)n2C1 (configuration not stated)	0.26%	-4.77%
CCN(CC)S(=O)(=O)c1cc(NC(=O)C(C)OC(=O)c2[nH]c(C)c(C(C)=O)c2C)ccc1C (configuration not stated)	16%	8.36%
CCOC(=O)Cc1[nH]nc2c1C(c1cccc(OC)c1OC)C(C#N)=C(N)O2 (configuration not stated)	-9.29%	0.25%
COc1ccc(C(=O)Cn2nc(CNc3ccc(Br)cc3)[n+]3c2CCCCC3)cc1	-7.02%	3.2%
COc1ccc(C(C(=O)NC2CCCCC2)N(C(=O)CCl)c2ccc(OC)cc2)cc1 (configuration not stated)	64.4% (active)	27.2%
C/C(=N\NC(=O)c1cc(-c2cccnc2)nc2ccccc12)c1ccc(O)cc1O	48.4% (active)	29.9% (active)

SMILES	inhibition [1]	inhibition [2]
O=c1[nH]c(=O)n([C@H]2C[C@H](O)[C@@H](CO)O2)cc1Br	14.7%	16.2%
COc1cccc(/C=C/C(=O)OCC(=O)N2CCCC2)c1OC	-12.6%	-16%
NC(=S)NN=C(Cc1ccccc1)Cc1ccccc1	22.4%	15.6%
CCOc1ccc(N2C(=O)/C(=C/c3cc(OC)c(OC)c(OC)c3)N(CC(=O)OC)C2=S)cc1	18.9%	12.7%
Cc1ccc(-c2c[n+](Cc3cccc(Cl)c3)c3n2CCC3)cc1	-6.57%	18.4%
NC(=S)N/N=C1\CCOc2ccc(Cl)cc21	34.6%	9.88%
Cc1ccc(-c2cn(-c3ccc(OC(F)F)cc3)c3[n+]2CCCCC3)cc1	3.74%	23%
O=c1cc(CNc2cc(C(F)(F)F)cc(C(F)(F)F)c2)nc2sccn12	4.27%	3.94%
CCCCCn1c(=O)[nH]c2cc(C(=O)N3CCN(c4ccc(C(C)=O)cc4)CC3)ccc2c1=O	0.25%	21.7%
COc1ccc2nc(NC(=O)C3CCN(S(=O)(=O)c4cccs4)CC3)sc2c1	20.3%	15.2%
Cc1ccc(NC(=O)C2c3ccccc3-c3ccccc32)cc1	9.64%	6.56%
COc1cc(C(=O)Nc2nc(-c3cccs3)cs2)cc(OC)c1OC	-9.35%	-21.8%
Cc1cccc(OC(=O)NCCOC(=O)N(O)c2ccc(Cl)cc2)c1	4.94%	-5.77%
CC(Oc1ccc(Cl)cc1)C(=O)NCCN1C(=O)S/C(=C\c2cccnc2)C1=O (configuration not stated)	4.29%	-2.64%
Cc1cc(C=C2C(=O)c3ccccc3C2=O)c(C)n1-c1cccc(C(=O)O)c1	23.3%	10.4%
COc1cc(NC(=O)c2cc3ccccc3cc2OC)ccc1NC(=O)c1cccs1	4.37%	-1%
Cc1ccc(-c2c[n+]3c(n2-c2ccccc2)SCC3)cc1	8.17%	24.7%
Cc1ccc2[nH]c(C(=O)N/N=C/c3ccccc3O)c(C)c2c1	65.9% (active)	67.7% (active)
c1cncc(CNc2ncnc3sc4c(c23)CCC4)c1	23.1%	9.1%
CCOC(=O)c1ccc2nc(Nc3nc4ccc(F)cc4s3)sc2c1	15.2%	3.4%
CCOC(=O)c1c(Nc2ccccc2OCCOC)n[nH]c1C	-0.73%	-0.92%
Cc1ccc(-n2c(-c3ccccc3)c[n+]3c2CCC3)cc1	14.4%	30.6% (active)
S=C(N/N=C/c1ccc2ncccc2c1)Nc1cccnc1	-1.24%	-17.5%
